Tests used:
Experiment in all cases: log2 ratio of Biotin-Ahx-Ub-VS probe labelling (fragment/DMSO); higher = less target engagement (more negative = stronger competition), active = hit call of the paper (q ≤ 0.05, log2 ratio ≤ -1)
Conditions in all cases: compound concentration: 200 uM; treatment time: 3 h
USP9X = USP9X (UniProt Q93008)
Method in brief: (§1)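 HEK293T lysate (495 µg per sample, in Tris/CHAPS/IGEPAL buffer with protease inhibitors) was exposed in triplicate for 3 h to fragment at 200 µM or to vehicle, then to Biotin-Ahx-Ub-VS at 0.5 µM final for 1 h. Labelled DUBs were enriched on NeutrAvidin, digested with LysC and trypsin, and analysed by diaPASEF LC-MS/MS. Spectronaut label-free quantities were normalised to the global median, and values are average log2 ratios of fragment over vehicle from an unpaired t-test. Only proteins with ≥2 unique peptides were used.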

UniProt O00487 = biological target: UniProt O00487
Method in brief: as §1

UniProt O00507 = biological target: UniProt O00507
Method in brief: as §1

UniProt P51784 = biological target: UniProt P51784
Method in brief: as §1

UniProt Q5T2D3 = biological target: T1, UniProt Q5T2D3
T1 sequence (whole entry): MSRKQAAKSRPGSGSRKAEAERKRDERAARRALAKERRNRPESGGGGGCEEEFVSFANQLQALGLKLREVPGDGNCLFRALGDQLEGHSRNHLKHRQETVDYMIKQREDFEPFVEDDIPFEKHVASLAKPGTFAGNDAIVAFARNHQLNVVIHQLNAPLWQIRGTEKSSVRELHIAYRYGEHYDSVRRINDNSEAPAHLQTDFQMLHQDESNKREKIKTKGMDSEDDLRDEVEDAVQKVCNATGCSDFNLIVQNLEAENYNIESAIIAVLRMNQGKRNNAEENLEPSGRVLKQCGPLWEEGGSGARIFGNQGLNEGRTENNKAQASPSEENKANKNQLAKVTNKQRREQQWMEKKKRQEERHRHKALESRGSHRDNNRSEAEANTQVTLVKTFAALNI
Method in brief: as §1

UniProt Q8TE49 = biological target: T2, UniProt Q8TE49
T2 sequence (whole entry): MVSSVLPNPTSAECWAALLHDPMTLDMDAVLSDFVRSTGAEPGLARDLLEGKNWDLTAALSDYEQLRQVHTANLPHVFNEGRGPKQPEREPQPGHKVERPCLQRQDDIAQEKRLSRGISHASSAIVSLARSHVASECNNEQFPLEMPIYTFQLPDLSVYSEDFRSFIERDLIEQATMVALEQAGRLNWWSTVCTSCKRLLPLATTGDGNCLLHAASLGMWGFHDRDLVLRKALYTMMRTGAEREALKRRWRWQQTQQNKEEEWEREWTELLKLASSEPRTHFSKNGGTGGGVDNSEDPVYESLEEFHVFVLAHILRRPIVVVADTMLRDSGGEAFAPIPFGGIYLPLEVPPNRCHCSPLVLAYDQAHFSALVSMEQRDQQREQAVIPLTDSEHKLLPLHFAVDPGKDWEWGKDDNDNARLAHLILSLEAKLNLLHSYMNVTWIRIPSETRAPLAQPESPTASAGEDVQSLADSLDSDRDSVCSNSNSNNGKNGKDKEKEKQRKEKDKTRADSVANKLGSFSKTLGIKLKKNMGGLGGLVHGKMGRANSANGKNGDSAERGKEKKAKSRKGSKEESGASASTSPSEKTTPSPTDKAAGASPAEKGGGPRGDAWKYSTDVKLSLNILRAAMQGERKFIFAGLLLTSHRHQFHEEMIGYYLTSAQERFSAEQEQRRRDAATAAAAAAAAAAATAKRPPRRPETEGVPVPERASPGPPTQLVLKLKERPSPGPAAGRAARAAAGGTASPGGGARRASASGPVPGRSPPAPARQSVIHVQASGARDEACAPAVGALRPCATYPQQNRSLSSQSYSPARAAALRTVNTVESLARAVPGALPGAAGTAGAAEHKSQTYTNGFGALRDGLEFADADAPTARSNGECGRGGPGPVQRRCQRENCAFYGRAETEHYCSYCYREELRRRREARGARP
Method in brief: as §1

UniProt Q9P2H5 = biological target: T3, UniProt Q9P2H5
T3 sequence (whole entry): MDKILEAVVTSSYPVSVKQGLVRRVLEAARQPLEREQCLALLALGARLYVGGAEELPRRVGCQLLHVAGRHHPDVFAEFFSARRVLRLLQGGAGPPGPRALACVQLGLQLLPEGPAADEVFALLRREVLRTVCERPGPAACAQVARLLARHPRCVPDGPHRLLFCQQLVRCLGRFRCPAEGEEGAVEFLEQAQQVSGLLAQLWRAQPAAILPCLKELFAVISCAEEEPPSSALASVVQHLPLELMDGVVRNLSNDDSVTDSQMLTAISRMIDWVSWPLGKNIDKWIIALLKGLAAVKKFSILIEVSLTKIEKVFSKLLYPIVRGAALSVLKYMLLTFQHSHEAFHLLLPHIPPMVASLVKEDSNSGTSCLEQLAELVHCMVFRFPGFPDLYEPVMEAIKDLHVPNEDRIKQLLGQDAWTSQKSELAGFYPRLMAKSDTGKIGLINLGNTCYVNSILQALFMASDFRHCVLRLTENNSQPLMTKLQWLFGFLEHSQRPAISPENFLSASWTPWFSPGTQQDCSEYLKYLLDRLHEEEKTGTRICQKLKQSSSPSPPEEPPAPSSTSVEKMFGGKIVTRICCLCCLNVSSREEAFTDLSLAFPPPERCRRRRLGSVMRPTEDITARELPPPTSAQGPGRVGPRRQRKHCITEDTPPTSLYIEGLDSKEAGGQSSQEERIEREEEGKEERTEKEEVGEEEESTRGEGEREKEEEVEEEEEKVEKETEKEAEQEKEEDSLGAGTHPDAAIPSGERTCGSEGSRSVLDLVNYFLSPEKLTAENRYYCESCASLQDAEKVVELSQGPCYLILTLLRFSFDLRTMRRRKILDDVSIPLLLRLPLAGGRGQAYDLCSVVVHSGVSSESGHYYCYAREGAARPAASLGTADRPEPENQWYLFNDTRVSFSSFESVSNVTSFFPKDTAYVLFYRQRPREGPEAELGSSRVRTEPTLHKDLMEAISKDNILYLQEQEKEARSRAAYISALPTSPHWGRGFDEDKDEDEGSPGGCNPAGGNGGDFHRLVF
Method in brief: as §1

UniProt Q9UGI0 = biological target: T4, UniProt Q9UGI0
T4 sequence (whole entry): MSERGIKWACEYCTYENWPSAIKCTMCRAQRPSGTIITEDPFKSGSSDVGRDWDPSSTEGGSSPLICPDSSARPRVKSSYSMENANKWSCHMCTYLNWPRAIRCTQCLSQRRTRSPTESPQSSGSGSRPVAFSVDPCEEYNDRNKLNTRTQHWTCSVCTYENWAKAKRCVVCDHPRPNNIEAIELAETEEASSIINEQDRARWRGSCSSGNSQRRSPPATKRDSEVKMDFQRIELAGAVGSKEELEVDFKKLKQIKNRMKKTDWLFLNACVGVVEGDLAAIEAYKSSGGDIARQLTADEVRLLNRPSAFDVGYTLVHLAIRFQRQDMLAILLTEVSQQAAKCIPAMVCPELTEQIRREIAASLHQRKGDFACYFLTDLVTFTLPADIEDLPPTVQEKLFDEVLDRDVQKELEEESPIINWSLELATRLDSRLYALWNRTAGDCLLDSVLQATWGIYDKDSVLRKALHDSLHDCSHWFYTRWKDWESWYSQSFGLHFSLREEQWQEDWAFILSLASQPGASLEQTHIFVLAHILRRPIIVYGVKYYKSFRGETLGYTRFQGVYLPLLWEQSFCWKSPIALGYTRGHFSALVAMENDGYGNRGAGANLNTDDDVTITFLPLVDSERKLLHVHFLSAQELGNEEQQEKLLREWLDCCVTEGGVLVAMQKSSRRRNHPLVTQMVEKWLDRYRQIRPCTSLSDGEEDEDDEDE
Method in brief: as §1

YOD1 = biological target: T5, YOD1 (UniProt Q5VVQ6)
T5 sequence (whole entry): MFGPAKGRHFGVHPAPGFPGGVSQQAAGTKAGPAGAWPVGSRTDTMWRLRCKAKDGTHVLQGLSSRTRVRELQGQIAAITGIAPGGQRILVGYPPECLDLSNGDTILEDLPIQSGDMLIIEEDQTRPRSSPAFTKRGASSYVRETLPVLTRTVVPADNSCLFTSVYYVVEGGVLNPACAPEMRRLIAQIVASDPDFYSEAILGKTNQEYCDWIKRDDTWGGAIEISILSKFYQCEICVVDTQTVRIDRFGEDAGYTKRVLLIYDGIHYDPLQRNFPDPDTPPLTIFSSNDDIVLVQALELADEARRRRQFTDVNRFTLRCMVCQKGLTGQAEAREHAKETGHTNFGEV
Method in brief: as §1

Measured: log2 ratio of Biotin-Ahx-Ub-VS probe labelling

USP9X, sequence (Q93008 whole entry, the tested form may be a part): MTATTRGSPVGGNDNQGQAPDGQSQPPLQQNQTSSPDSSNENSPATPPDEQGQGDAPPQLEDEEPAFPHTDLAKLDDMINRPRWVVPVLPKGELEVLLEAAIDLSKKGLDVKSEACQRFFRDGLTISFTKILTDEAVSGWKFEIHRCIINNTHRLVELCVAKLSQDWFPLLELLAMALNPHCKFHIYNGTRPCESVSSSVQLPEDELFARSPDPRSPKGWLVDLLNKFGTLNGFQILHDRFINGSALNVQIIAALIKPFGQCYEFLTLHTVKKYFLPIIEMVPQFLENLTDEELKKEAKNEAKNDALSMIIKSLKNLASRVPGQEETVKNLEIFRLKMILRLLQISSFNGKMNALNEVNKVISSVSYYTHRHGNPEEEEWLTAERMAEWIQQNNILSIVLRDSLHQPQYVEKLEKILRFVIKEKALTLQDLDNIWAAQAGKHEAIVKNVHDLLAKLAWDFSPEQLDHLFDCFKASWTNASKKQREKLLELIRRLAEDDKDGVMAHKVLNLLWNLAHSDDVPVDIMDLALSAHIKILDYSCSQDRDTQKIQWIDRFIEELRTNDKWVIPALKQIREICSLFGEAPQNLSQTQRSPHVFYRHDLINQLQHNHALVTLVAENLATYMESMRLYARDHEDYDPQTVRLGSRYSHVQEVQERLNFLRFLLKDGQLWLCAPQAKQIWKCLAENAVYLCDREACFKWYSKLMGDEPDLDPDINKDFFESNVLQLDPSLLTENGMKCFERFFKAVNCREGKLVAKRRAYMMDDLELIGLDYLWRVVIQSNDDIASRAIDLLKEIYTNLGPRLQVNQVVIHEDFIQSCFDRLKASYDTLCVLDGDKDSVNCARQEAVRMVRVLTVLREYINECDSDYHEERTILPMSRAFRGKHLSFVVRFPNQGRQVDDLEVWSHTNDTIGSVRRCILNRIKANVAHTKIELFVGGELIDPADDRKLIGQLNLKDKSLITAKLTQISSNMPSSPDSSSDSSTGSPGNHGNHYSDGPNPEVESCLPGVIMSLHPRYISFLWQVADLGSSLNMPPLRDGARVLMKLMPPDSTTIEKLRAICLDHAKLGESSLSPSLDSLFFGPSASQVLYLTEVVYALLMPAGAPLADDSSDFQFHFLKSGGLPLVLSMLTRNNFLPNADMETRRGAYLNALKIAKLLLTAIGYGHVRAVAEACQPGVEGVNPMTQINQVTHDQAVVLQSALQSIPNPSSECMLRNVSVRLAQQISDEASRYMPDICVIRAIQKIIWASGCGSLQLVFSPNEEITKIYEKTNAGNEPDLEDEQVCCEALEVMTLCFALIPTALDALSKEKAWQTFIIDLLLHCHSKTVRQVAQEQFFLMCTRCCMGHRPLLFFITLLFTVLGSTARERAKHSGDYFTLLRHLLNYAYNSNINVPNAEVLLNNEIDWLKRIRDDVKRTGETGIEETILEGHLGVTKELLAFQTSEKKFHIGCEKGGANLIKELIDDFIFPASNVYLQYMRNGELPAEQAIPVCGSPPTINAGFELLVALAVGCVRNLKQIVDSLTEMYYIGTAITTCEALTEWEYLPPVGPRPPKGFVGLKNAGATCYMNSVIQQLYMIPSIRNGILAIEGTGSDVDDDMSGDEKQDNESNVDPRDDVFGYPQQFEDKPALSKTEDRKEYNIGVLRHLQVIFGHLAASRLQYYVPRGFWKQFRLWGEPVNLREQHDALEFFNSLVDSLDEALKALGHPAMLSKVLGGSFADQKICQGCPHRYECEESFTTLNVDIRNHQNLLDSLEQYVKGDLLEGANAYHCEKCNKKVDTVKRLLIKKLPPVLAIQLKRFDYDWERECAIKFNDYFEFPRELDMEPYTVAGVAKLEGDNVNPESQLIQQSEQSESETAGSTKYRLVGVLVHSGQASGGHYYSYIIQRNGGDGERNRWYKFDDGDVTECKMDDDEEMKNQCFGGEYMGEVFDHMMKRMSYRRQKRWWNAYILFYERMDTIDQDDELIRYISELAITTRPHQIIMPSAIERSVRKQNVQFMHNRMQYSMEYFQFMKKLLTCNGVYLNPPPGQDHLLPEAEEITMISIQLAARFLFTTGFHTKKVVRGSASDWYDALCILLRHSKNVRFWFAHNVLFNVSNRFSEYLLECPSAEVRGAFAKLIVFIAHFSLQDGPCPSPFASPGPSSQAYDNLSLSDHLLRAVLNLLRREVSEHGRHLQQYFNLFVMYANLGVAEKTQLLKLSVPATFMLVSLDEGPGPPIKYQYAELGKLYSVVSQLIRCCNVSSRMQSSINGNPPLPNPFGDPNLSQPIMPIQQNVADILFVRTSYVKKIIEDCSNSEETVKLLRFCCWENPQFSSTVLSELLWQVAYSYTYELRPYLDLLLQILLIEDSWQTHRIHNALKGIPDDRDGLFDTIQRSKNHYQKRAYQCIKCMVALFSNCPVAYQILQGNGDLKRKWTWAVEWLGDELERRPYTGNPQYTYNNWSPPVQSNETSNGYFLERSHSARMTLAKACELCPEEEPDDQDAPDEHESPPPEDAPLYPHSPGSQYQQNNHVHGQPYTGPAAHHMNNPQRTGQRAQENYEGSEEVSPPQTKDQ
UniProt O00487, sequence (O00487 whole entry): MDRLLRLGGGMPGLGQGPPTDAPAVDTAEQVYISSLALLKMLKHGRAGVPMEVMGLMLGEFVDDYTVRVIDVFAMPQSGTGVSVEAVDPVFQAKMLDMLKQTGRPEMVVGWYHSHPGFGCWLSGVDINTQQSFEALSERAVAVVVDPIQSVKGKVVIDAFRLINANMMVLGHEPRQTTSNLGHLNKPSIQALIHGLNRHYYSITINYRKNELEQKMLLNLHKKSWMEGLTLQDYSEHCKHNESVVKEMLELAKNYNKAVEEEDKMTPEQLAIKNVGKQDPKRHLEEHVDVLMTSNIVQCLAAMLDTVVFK
UniProt P51784, sequence (P51784 whole entry): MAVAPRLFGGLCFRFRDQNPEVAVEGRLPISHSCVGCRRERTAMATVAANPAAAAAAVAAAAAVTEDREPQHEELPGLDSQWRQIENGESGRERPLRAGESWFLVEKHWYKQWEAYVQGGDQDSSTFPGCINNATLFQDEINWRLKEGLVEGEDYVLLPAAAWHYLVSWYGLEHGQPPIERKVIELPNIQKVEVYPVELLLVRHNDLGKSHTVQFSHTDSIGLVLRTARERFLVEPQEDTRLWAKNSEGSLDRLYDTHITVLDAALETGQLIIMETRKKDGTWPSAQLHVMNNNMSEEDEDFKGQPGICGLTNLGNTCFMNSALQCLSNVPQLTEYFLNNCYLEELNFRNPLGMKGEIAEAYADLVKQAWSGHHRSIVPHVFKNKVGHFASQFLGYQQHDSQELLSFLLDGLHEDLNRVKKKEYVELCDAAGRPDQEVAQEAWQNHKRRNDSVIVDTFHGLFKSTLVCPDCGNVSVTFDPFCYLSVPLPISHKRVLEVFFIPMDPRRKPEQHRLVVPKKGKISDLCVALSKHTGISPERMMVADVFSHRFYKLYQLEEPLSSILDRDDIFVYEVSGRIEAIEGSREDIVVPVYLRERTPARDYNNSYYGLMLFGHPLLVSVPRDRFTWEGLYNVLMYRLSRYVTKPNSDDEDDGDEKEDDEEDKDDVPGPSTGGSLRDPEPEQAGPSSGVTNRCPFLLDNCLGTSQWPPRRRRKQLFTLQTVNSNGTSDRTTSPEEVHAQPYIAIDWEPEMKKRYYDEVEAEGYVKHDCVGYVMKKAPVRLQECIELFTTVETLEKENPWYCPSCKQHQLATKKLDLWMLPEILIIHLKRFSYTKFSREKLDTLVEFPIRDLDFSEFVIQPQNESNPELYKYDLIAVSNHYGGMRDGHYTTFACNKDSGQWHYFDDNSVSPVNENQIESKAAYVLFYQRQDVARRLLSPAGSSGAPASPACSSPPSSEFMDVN

Cc1cccc2nc(CCNC(=O)CCl)cn12.Cl
inactive: USP9X -0.455 | UniProt O00487 -0.163 | UniProt O00507 -0.595 | UniProt P51784 -0.113 | UniProt Q5T2D3 -0.351 | UniProt Q8TE49 -0.764 | UniProt Q9P2H5 -0.327 | UniProt Q9UGI0 -0.846 | YOD1 -0.336
